Compound activity as filed in PubChem.
A selection: hits, their analogues and other compounds. The true share with any hit is near 18%.
DT40 TDP1 CPT: growth inhibition of DT40 Tdp1-/-;hTDP1 cells with camptothecin (screen for TDP1 inhibitors) | chicken DT40 Tdp1-/-;hTDP1 cells + 20 nM CPT, ATP luminescence, 48 h | Potency, µM (series often up to 46.2 µM), without a hit: top-dose activity change, negative = growth inhibition, usual class: inhibitors | 12% of 420,000 active; note: potency is the fitted concentration of half-maximal effect; nearly all actives have a fitted effect of over 55% in size
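Chicken DT40 Tdp1-/- cells stably complemented with human TDP1 were seeded at 400 cells/well in medium containing 20 nM camptothecin, exposed to pin-transferred compounds, and grown at 37 °C for at least 48 hr. Viability was read as ATP luminescence.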
CtBP-E1A inh: CtBP/E1A binding inhibition; AlphaScreen GST-E1A/His-CtBP binding, 1536-well; hits give low values; activity change, % (test concentration not listed); 0.49% of 340,000 active; in the data active = activity change below about -65%; inconclusive = mostly about -30% to -63%
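AlphaScreen with 125 nM GST-E1A and 125 nM His-CtBP (5X stocks) in Tris pH 8.0, 300 mM NaCl, BSA, Tween 20, TCEP. Compounds preincubated 2 h at 37 deg C, then glutathione donor/nickel acceptor beads added for 1 h at 37 deg C in dark.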
IL-1B inflam inh: blocks inflammasome-driven IL-1 beta release; 4.7% of 360,000 active; activity change, % at 57.5 µM; AID 743279; THP-1 LPS/ATP IL-1B secretion, AlphaLISA, 16 h; hits give low values; in the data active = activity change below about -50%; inconclusive = mostly about -30% to -49%
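THP-1 cells pretreated 1 hr with compounds (up to 57.5 uM final), then stimulated with LPS (250 ng/mL final) plus ATP (1.25 mM final); secreted IL-1B measured by AlphaLISA after 16 hr, decreased signal indicating inhibition.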
Six1-Eya2 blk: inhibitors of human Six1/Eya2 interaction | AID 651725 | 0.56% of 360,000 active | activity change, % (no concentration beside the values) | AlphaScreen GST-Six1/His-Eya2 binding, biochemical; hits give low values; in the data active = activity change below about -65%; inconclusive = mostly about -30% to -63%
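Homogeneous AlphaScreen proximity assay pairing GST-Six1 with His-tagged Eya2 (added as 5X mix: 250 nM and 500 nM) in 50 mM Tris pH 8.0, 300 mM NaCl, 1 mM TCEP. Glutathione donor and nickel acceptor beads; 1 h, 37 °C, dark.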
TDP1 inh: blocks human tyrosyl-DNA phosphodiesterase 1. AID 485290. Q9NUW8. 0.28% of 350,000 active. Potency, µM (highest dose often 130 µM), inactives show top-dose activity change, negative = inhibition, hits mostly inhibitors. recombinant TDP1, AlphaScreen DNA substrate cleavage; note: potency is the fitted concentration of half-maximal effect; nearly all actives have a fitted effect of over 40% in size
Target sequence (Q9NUW8 whole entry, looked up): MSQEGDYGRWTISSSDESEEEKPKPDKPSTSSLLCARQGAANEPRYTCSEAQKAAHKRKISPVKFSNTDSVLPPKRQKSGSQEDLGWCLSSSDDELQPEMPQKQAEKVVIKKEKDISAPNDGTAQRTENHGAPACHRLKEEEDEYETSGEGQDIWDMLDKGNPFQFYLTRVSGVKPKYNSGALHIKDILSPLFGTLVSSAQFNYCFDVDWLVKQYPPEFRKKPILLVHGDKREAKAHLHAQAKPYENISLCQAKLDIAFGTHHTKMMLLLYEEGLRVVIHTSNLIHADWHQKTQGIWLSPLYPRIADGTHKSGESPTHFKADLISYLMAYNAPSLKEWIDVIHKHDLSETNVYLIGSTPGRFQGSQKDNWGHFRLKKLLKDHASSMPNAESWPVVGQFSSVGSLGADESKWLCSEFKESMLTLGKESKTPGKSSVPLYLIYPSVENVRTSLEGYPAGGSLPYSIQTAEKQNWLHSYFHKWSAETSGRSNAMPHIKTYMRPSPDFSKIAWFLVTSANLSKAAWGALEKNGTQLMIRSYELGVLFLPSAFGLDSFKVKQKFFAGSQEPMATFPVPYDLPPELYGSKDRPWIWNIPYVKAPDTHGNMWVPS
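Recombinant E. coli-expressed Tdp1 (1 nM) preincubated with compound 15 min at RT, then 5'-biotin/3'-phosphotyrosine-FITC DNA substrate (15 nM) added for 5 min. AlphaScreen beads (10 ug/ml) added, 10 min RT; tyrosine-FITC cleavage read as signal loss.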
TDP1 cell noCPT: qHTS for Inhibitors of human tyrosyl-DNA phosphodiesterase 1 (TDP1): qHTS in cells in absence of CPT; DT40 Tdp1-/- hTDP1 cells, no CPT, ATP luminescence, 48 h; Potency, µM (doses to about 46.2 µM), without a hit: at the highest dose activity change, negative = growth inhibition, hits mostly inhibitors; 15% of 420,000 active; note: potency is the fitted concentration of half-maximal effect; nearly all actives have a fitted effect of over 55% in size
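Growth kinetics read by CellTiter-Glo luminescence after ≥48 hr at 37 °C. Cells: DT40 Tdp1-/- stably carrying human TDP1, 400 per well, compound exposure in the absence of CPT (DMSO vehicle).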
The depositor's hits bear a star; ? = inconclusive; nt = no result given; [ ] = another dose, or the depositor's remark. Unless noted, calls come from the whole dose curve; as a rule, active = well fitted curve in the direction sought with a large enough effect; inconclusive = small, poorly fitted or top-dose-only effect, or another doubt; inactive = no such curve, though single readings can be large; an effect the other way counts as inactive or inconclusive. % is set by controls: 0 for no effect and ±100 for the full control effect.

SMILES	DT40 TDP1 CPT	CtBP-E1A inh	IL-1B inflam inh	Six1-Eya2 blk	TDP1 inh	TDP1 cell noCPT
CCOc1ccc(NC(=O)CSc2nc3ccccc3nc2N2CCOCC2)cc1	20.6µM*	9.2	3.4	2.3	1.1%	13µM*
O=C1C2=C(S[C@@H]3O[C@H](CO)[C@@H](O)[C@H](O)[C@H]3O2)C(=O)c2ccccc21	0.651µM*	nt	nt	nt	-1.2%	0.651µM*
CC(=NNC(=O)c1ccncc1)c1ccccc1O	0.184µM*	-75.0*	156.2	-70.6*	nt	0.13µM*
CC1=C(C(=O)O)N2C(=O)[C@@H](NC(=O)[C@H](N)c3ccccc3)[C@H]2SC1	?	nt	nt	nt	-14.3%	1.9%
Cc1ccc(-c2nnc(SCC(=O)N3CCOCC3)nc2-c2ccc(C)cc2)cc1	20.6µM*	-5.2	-7.3	-9.3	5.1%	?
Cn1c(-c2c(N)n(-c3ccccc3)c3nc4ccccc4nc23)nc2ccccc21	11.6µM*	17.6	0.0	26.0	0.0%	?
CCN1/C(=C/c2ccc3cc(C)ccc3[n+]2C)Sc2ccc3sccc3c21	0.411µM*	nt	-13.4	-16.3	0.0%	0.581µM*
Cc1cc(=O)n2c(ccc3ccccc32)c1C#N	5.7%	3.2	-8.3	-2.0	2.1%	-6.9%
CCN(CC)C(=O)c1cccc(-c2csc(C(O)c3ccco3)n2)c1 (stereo not given)	20.6µM*	-2.2	0.0	-3.8	nt	?
CCn1c(SCC(=O)N2CCc3ccccc32)nnc1-c1c[nH]c2ccccc12	?	-1.5	-12.0	-1.0	0.0%	20.6µM*
C=CCC1CCC/C(=N\NS(=O)(=O)c2ccc(C)cc2)C1 (stereo not given)	?	0.0	5.0	-12.8	1.5%	10.8%
CCC(=O)c1cn(CC(=O)OC)c2ccccc12	-24.6%	-2.4	38.6	-6.9	6.8%	-18.1%
COc1cc(/C=C2\NC(=S)N(C)C2=O)ccc1OCc1ccccc1F	-9.9%	nt	0.4	-5.5	nt	-23.6%
Cc1ccc2c(c1C)NC(=O)C2(O)CC(=O)c1ccc2c(c1)OCO2 (stereo not given)	-17.4%	7.6	22.9	1.3	-2.2%	-11.3%
COc1cc(-c2nc3ccc(C)cn3c2Nc2ccc(Cl)cc2)ccc1O	16.4µM*	nt	nt	nt	10.0%	18.4µM*
CCC#CCOCC(=S)Nc1ccccc1	nt	nt	nt	nt	2.7%	nt
CCOc1ccccc1N(CC(=O)NCCSc1ccccn1)S(=O)(=O)c1ccccc1	?	-8.3	8.3	-0.5	-1.0%	?
COc1ccc(S(=O)(=O)NCc2ccccn2)cc1OC	7.7%	15.9	40.3	9.9	nt	-3.1%
COc1ccccc1CNCC(c1ccccc1)c1ccccc1	nt	nt	nt	nt	5.4%[0.0935 µM]	nt
C[C@H]1CN([C@@H](C)CO)C(=O)c2cccc(NC(=O)Nc3ccc(C(F)(F)F)cc3)c2O[C@@H]1CN(C)C(=O)Nc1ccc(F)cc1	5.17µM*	1.0	0.8	-5.5	1.7%	5.8µM*
CC1CCCN(CCOc2cccc(Oc3ccccc3)c2)C1 (stereo not given)	25.9µM*	7.4	-29.9	-14.1	nt	?
Cc1c(C)n(Cc2ccccc2)c2ccc(C(=O)N3CCN(c4ccccc4)CC3)cc12	?	nt	nt	nt	7.9%	?
CCOc1ccc(NC(=S)/C(=C(\[O-])c2ccc(C)c([N+](=O)[O-])c2)[n+]2ccccc2)cc1	?	-23.8	13.0	-17.0	8.8%	14.6µM*
